HP1b chromo inh: inhibitors of HP1-beta chromodomain binding to methylated histone tails; actives 0.56% (n = 390,000); P83916; Potency, µM (series often up to 114 µM), usual class: inhibitors; AID 540317; AlphaScreen HP1-beta / biotin-H3K9me3 peptide binding; also: nearly all actives have a fitted effect of over 70% in size
Target sequence (P83916 whole entry, looked up): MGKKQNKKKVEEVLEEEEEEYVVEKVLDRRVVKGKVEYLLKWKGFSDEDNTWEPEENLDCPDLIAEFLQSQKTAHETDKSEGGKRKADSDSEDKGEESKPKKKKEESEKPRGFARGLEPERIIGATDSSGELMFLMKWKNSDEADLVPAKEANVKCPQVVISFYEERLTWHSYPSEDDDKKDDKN
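Compound inhibition of the preformed complex between 50 nM HP1-beta and 50 nM biotinylated H3K9me3 peptide was read by AlphaScreen. Buffer was PBS pH 7.4 with 0.01% Tween-20. Incubations ran 30 min at room temperature, with 10 ug/mL donor/acceptor beads.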
PLK1 PBD block: PLK1 (human) polo-box domain binding inhibition | actives 2.8% (n = 360,000) | P53350 | AID 720504 | Potency, µM, actives largely listed as inhibitors | Plk1 PBD binding of FITC phosphopeptide, fluorescence polarization; also: series mostly up to about 57 µM; nearly all actives have a fitted effect of over 65% in size
Sfp inh: blocks B. subtilis Sfp PPTase activity | Potency, µM, usual class: inhibitors | actives 3.5% (n = 310,000) | Q9F4F7 | Biochemical Sfp PPTase activity, qHTS;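 also: the enzyme is Sfp with the accession as filed and its product quenches rhodamine fluorescence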
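Fluorescence-quenching assay: 15 nM Sfp-PPTase preincubated 15 min at room temperature with compound, then 5 uM rhodamine-CoA and 12.5 uM BHQ-2-labelled YbbR peptide added. Fluorescence (ex 525/em 598 nm) read at start and after 30 min; difference gives rate.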
BAZ2B block: inhibitors of human BAZ2B bromodomain | AlphaScreen BAZ2B-H3K14Ac peptide displacement | Potency, µM (highest dose often 114 µM), most hits filed as inhibitors | actives 4.4% (n = 360,000) | Q9UIF8; also: nearly all actives have a fitted effect of over 60% in size
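Protein-peptide AlphaScreen: BAZ2B 50 nM, b-H3K14Ac 50 nM, 1x PBS pH 7.4 + 0.01% Tween-20. Preincubation 30 min RT; cpd 30 min RT (top 110 uM); beads 20 min RT, light-protected.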
JMJD2A Tudor inh: blocks the human JMJD2A Tudor domain; AID 504339; AlphaScreen JMJD2A-Tudor / H3K4me3 peptide binding; actives 4.4% (n = 390,000); O75164; Potency, µM (series often up to 114 µM), usual class: inhibitors; also: nearly all actives have a fitted effect of over 50% in size
G9a inh: blocks human histone lysine methyltransferase G9a | G9a H3K9 monomethylation, AlphaScreen, 2 h | actives 8.8% (n = 350,000) | AID 504332 | Potency, µM (highest dose often 102 µM), hits mostly inhibitors | Q96KQ7; also: nearly all actives have a fitted effect of over 75% in size
Target sequence (Q96KQ7 913-1193 limits assumed): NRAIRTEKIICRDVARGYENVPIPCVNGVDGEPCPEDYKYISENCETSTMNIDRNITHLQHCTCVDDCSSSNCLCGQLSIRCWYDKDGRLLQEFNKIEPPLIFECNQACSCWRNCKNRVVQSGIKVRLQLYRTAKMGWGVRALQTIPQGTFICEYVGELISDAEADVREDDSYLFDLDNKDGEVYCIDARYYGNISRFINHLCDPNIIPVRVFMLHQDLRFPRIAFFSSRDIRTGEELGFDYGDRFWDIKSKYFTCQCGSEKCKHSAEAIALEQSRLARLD
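G9a (20 nM) preincubated 15 min RT with compounds, then 500 nM biotinylated H3K9 peptide and 20 uM SAM added; 2 h RT reaction. Monomethyl-H3K9 product detected by AlphaScreen with anti-H3K9me1 antibody, streptavidin donor and anti-rabbit IgG acceptor beads.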
Large screens that a line does not name were inactive. An excerpt weighted towards active compounds, which were near 12% of everything screened. Calls follow the shape of the dose curve; as a rule, active = well fitted curve in the direction sought with a large enough effect; inconclusive = small, poorly fitted or top-dose-only effect, or another doubt; inactive = no such curve, though single readings can be large; an effect the other way counts as inactive or inconclusive.

N#C/C(=C\c1c[nH]c2ccccc12)C(=O)NC1CC1	none (no result: G9a inh)
COc1ccc(CNC(=O)CSc2nc3ccc(OC)cc3[nH]2)cc1	none
Cc1cccc(NC(=O)N2CC(=O)Nc3sc4c(c3C2c2ccccc2)CCCC4)c1C (centres undefined)	G9a inh inconclusive (no result: PLK1 PBD block, Sfp inh)
CCCCN(C(=O)CSc1nncn1-c1ccccc1OC)c1c(N)n(Cc2ccccc2)c(=O)[nH]c1=O	G9a inh 56.2µM
Cc1cccc(NC2(C(=O)O)CCCC2)c1	JMJD2A Tudor inh 35µM (no result: Sfp inh, BAZ2B block, G9a inh)
COc1ccc(NC(=O)Cn2nc(C)c3c(C)n(-c4ccccc4)nc3c2=O)cc1OC	G9a inh inconclusive (no result: PLK1 PBD block, Sfp inh)
CCCC(C)c1nnc(NC(=O)CCS(=O)(=O)Cc2ccccc2)s1 (centres undefined)	PLK1 PBD block 13µM, Sfp inh 50µM, G9a inh 25µM
O=C(CCC1N=C2c3ccccc3N=C(SCc3ccc(F)cc3)N2C1=O)N1CCN(c2ccccc2)CC1 (centres undefined)	G9a inh inconclusive (no result: PLK1 PBD block, Sfp inh)
C/C(=N\NC(=O)c1cc([N+](=O)[O-])cc([N+](=O)[O-])c1)c1ccco1	Sfp inh 35µM (no result: G9a inh)
Cc1ccc(CNC(=O)C(=O)NCC(c2cccnc2)N2CCN(c3ccccc3F)CC2)cc1 (centres undefined)	none (no result: PLK1 PBD block, Sfp inh)
CC1CCCN(c2ncnc3c2cnn3-c2ccccc2)C1 (centres undefined)	Sfp inh 89µM
COc1ccc(-c2nc(NC(C)=O)sc2-c2ccc(OC)cc2)cc1	G9a inh inconclusive
COc1cc(S(=O)(=O)N(Cc2ccco2)C2CCCC2)ccc1-n1cnnn1	Sfp inh inconclusive, G9a inh 31.6µM
O=C(CSc1nccn1-c1ccccc1)NO	BAZ2B block inconclusive
COc1ccc(Nc2nc(NN)nc(C)c2[N+](=O)[O-])cc1	BAZ2B block inconclusive, JMJD2A Tudor inh inconclusive, G9a inh inconclusive
Cc1ccsc1C1NC(=O)c2c(sc3c2CCCC3)N1 (centres undefined)	PLK1 PBD block inconclusive, Sfp inh 45µM, JMJD2A Tudor inh inconclusive, G9a inh inconclusive
COc1ccc(CCNc2ncnc3c2oc2ccccc23)cc1OC	Sfp inh inconclusive, BAZ2B block inconclusive, JMJD2A Tudor inh inconclusive
O=c1[nH]c(-[n+]2ccccc2)c(/C=N/N=C(\[O-])c2ccccc2)s1	none (no result: G9a inh)
O=C(CN1CCN(S(=O)(=O)c2ccc(Cl)cc2)CC1)NCC1(N2CCOCC2)CCCCC1	none (no result: Sfp inh)
O=C(O)c1cc(-c2ccc(/C=N/Nc3ccc([N+](=O)[O-])cn3)o2)ccc1Cl	HP1b chromo inh inconclusive, PLK1 PBD block inconclusive, Sfp inh 44.7µM, JMJD2A Tudor inh 39.8µM, G9a inh 79.4µM (no result: BAZ2B block)
CCOc1ccccc1CNC(=O)CCCc1cn(C)c2ccccc12	BAZ2B block inconclusive, JMJD2A Tudor inh inconclusive, G9a inh 50.1µM
CC(Sc1nnc(NC2CCCCC2)s1)C(=O)Nc1ccc2c(c1)C(=O)c1ccccc1C2=O (centres undefined)	PLK1 PBD block inconclusive, JMJD2A Tudor inh inconclusive, G9a inh 3.55µM
CCn1c(CCc2ccccc2)n[nH]c1=S	JMJD2A Tudor inh 3.5µM
COc1ccccc1NC(=O)Cn1c(=O)n(-c2cccc(C)c2)c(=O)c2c1c1cc(C)ccc1n2C	none (no result: PLK1 PBD block, Sfp inh)
O=C1NC(c2ccc(Br)cc2)Nc2sc3c(c21)CCC3 (centres undefined)	PLK1 PBD block inconclusive, Sfp inh 40µM, JMJD2A Tudor inh inconclusive, G9a inh inconclusive
COc1cccc(-c2cn3nc4c(nc3n2)CCCC4)c1	Sfp inh 79µM
COC(=O)C1=C(C)N(Cc2ccccc2)C(=NCC2CC2)N[C@H]1c1ccc(Br)cc1	Sfp inh 56µM, BAZ2B block inconclusive (no result: HP1b chromo inh, PLK1 PBD block, JMJD2A Tudor inh, G9a inh)
CCn1c(C(=O)N2CCC(C(=O)NCCCSC3CCCCC3)CC2)cc2sccc21	BAZ2B block inconclusive, JMJD2A Tudor inh inconclusive, G9a inh 39.8µM
CCOC(=O)CSc1c(-c2ccc(Cl)cc2)[nH]c2ccccc12	PLK1 PBD block 6µM, JMJD2A Tudor inh 22µM
COc1ccc(CCC(=O)Nc2ccc(N3CCOCC3)c(S(=O)(=O)Nc3ccc(OC)cc3)c2)cc1	none (no result: Sfp inh, BAZ2B block, G9a inh)
c1ccc2c(c1)nc(N1CCCCCC1)c1ccccc12	JMJD2A Tudor inh 18µM
CCCN1C(=O)/C(=C/c2ccc(C)o2)SC1=Nc1ccc(OCC)cc1	Sfp inh 7.94µM, BAZ2B block inconclusive, JMJD2A Tudor inh inconclusive, G9a inh inconclusive
CN1CCN(C2=Cc3ccccc3Sc3cc(F)ccc32)CC1	BAZ2B block inconclusive, G9a inh inconclusive
COc1ccc(/C=C/C(=O)c2cc(F)ccc2OC(=O)c2ccc(OC)c(OC)c2)cc1OC	BAZ2B block inconclusive, G9a inh 56.2µM
Cc1nc2ccc(S(=O)(=O)NC(C(=O)N3CCN(c4ccc(Cl)cc4)CC3)C(C)C)cc2s1 (centres undefined)	none (no result: PLK1 PBD block, Sfp inh)
CN1CCN(S(=O)(=O)c2cccc(C#N)c2)C(c2ccccc2)C1 (centres undefined)	G9a inh 56µM (no result: Sfp inh)
CC(=O)c1c(C)oc2ccc(N(C(=O)Oc3ccccc3)S(=O)(=O)c3ccccc3)cc12	G9a inh inconclusive (no result: PLK1 PBD block, Sfp inh)
CC(C)NCCCCOc1cccc(Br)c1	PLK1 PBD block 19µM, BAZ2B block 50µM, JMJD2A Tudor inh 35µM, G9a inh 28µM
O=C(CCN1CCCCCC1)Nc1ccc2c(c1)OCCO2	HP1b chromo inh inconclusive, BAZ2B block 56µM, JMJD2A Tudor inh 5µM, G9a inh inconclusive
C=CCn1c(N2CCN(c3ccc(OC)cc3)CC2)nc2c1c(=O)[nH]c(=O)n2C	G9a inh 50µM
Cc1cc(N2CCOCC2)ccc1/C=C1\NC(=O)N(Cc2ccccc2F)C1=O	none
C=CCOc1cccc(C2C(C(=O)c3ccc(C)o3)=C(O)C(=O)N2CCN(C)C)c1 (centres undefined)	JMJD2A Tudor inh inconclusive, G9a inh 44.7µM
Cc1c(N=NC2=C(O)CC(C)(C)CC2=O)cc2c(c1[N+](=O)[O-])C(C)(C)CC2(C)C	HP1b chromo inh inconclusive, BAZ2B block inconclusive, JMJD2A Tudor inh 22µM, G9a inh inconclusive
Cc1ccc(OC(C)C(=O)N/N=C/c2ccccn2)cc1 (centres undefined)	BAZ2B block 71µM, G9a inh 1.4µM
O=C1c2ccccc2C(=O)C1(c1ccccc1)N1CCN(c2cccc(Cl)c2)CC1	BAZ2B block inconclusive, JMJD2A Tudor inh inconclusive, G9a inh 6.3µM (no result: PLK1 PBD block, Sfp inh)
CC(C)(C)C1CCc2c(sc3c2C(=O)NC(c2ccco2)N3)C1 (centres undefined)	PLK1 PBD block inconclusive, Sfp inh 56µM, JMJD2A Tudor inh inconclusive, G9a inh 10µM
S=C(Nc1ccc(Cl)cc1Cl)Nn1cnnc1	PLK1 PBD block 6.7µM, Sfp inh 13µM, G9a inh inconclusive
O=C(O)c1cc(-c2ccc(/C=c3\sc4nc5ccc(Br)cc5n4c3=O)o2)ccc1Cl	Sfp inh 56µM, BAZ2B block 18µM, G9a inh 0.79µM (no result: HP1b chromo inh, PLK1 PBD block, JMJD2A Tudor inh)
COc1ccc(/C=C2\SC(=S)N(NS(=O)(=O)c3ccccc3)C2=O)c(OC)c1	PLK1 PBD block inconclusive, Sfp inh inconclusive, G9a inh inconclusive
CC(=O)C1=C(O)C(=O)N(c2cccc(Br)c2)C1c1ccc(Br)cc1 (centres undefined)	G9a inh inconclusive
CC1=CC(c2ccc(Cl)cc2)n2nc(NC(=O)CCC(=O)O)nc2N1 (centres undefined)	BAZ2B block 50µM, JMJD2A Tudor inh inconclusive, G9a inh 20µM
COc1ccc2ncc(OC(C)=O)cc2c1	none
CN(CC(=O)N1CCCCCC1)S(=O)(=O)c1ccc(Br)s1	none
Cc1ccc(S(=O)(=O)NNC(=O)C23CCC(CC2)C3)cc1	none (no result: HP1b chromo inh, Sfp inh, BAZ2B block, JMJD2A Tudor inh, G9a inh)
CN(C)C(=S)NC1CCS(=O)(=O)C1 (centres undefined)	none
